From ChEMBL document CHEMBL3988442, “University of Dundee, Small-Polar-MMV Screening Library” (2021) come the findings set out here.

Each structure is given as a SMILES string. The campaign covered roughly 48,000 compounds. About 13,000 (27%) showed an effect of 50% or more. Some of the results follow.

The subject of the test is Wolbachia pipientis. Briefly: Anti-Wolbachia Cell-Based Screen. The test is classed as functional. Also noted: scale not given: in the data most compounds retested in dose-response had high values. To be noted: 5 µM.
`CCNc1cc2c(nn1)CCN(C(=O)c1ccnc(N(C)C)c1)C2`: the “Percent Effect” value was -3.48%. The same measure for `CN(Cc1ccccc1)c1ncccc1CNC1CCCC1`: -55.14%; for `O=C(Cn1c(=O)oc2ccccc21)N1Cc2cnn(CCO)c2C1`: -5.203%. The same measure for `CCc1nc(C2CCCN2C(=O)CCc2ccc3c(c2)OCO3)no1` (stereo not drawn): -10.43%; for `CCc1oc(C(=O)NC(C)c2ncn[nH]2)cc1CN1CCCC1` (stereo not drawn): 82.75%. Regarding `CN(C)c1cc(CNC(=O)c2ccc(=O)[nH]n2)ccn1`, the “Percent Effect” value is 0.8371%. With `Cc1nc(C2CCCN2Cc2nnc(Cc3ccccc3)o2)no1` (stereo not drawn), the “Percent Effect” value is reported as -12.76%. As to `CCc1noc(C(C)N2CCN(c3ncnc4sccc34)CC2)n1` (stereo not drawn), the “Percent Effect” value is -87.61%. To `Cc1ccc2c(n1)N(CCN(C)C)CCN(C(=O)c1ccoc1)C2.O=C(O)C(F)(F)F.O=C(O)C(F)(F)F` belongs 2.564%; to `Nc1cccc(-c2cccc3ccnn23)n1`, 9.414%. Consider `CC(C)c1nnc(NC(=O)N2CCN(C)CC2c2ccccc2)s1` (stereo not drawn), for which the “Percent Effect” value was found to be 2.354%. For the compound `O=C(C[C@H]1[C@H]2CN(C(=O)CO)C[C@@H]12)Nc1cccnc1`, the “Percent Effect” value was 10.82%. To `CCCc1nnc2sc(C3CCN(C4CCN(C)CC4)CC3)nn12` belongs 110.3%. Turning to `COc1ccc(CN2C[C@H](OCC3CCOCC3)[C@H]3COC[C@H]32)cc1.O=C(O)C(F)(F)F`, the “Percent Effect” value was 2.727%.

As to `CNC(=O)CCc1cc(C)nc(C2CCCN2)c1` (stereo not drawn), the “Percent Effect” value came out at -6.068%.

Take `Cc1n[nH]cc1CNC(=O)Nc1cccc(OCC(F)(F)F)c1`: the “Percent Effect” value was -23.93%. To `Cc1sc2nc(CCN)nc(N3CC(N4CCCCC4)C3)c2c1C` belongs 3.569%; to `O=C(c1cccs1)N1CCCn2c(nc(CN3CCCC3)cc2=O)C1`, -6.505%; to `Cc1nc(C)c(C)c(N2CCC(NCCOc3ccccc3)CC2)n1`, 8.772%. `CCc1noc(C)c1C(=O)N1CCC2(CCCN(CC(C)(C)C)C2=O)C1` (stereo not drawn): the “Percent Effect” value is listed as 101.6%. The same measure for `CCc1cc(N2CCN(c3cnccn3)CC2)n2nc(C)c(C)c2n1`: 6.49%. To `CNC(=O)CC1CCN(C(=O)Nc2ccc(-c3cc[nH]n3)cc2)CC1` belongs 6.092%; to `CC(=O)N[C@@H]1CN(C(=O)c2cc3ccccc3[nH]2)C[C@H]1c1ccc(C)o1`, 5.04%. To `Cc1nc(CN(C)C2CCN(Cc3ccc(Cl)s3)C2)no1` (stereo not drawn) belongs 99.87%.

For `CN(C)CCO[C@@H]1CC[C@H]2[C@H]1OCCN2C(=O)c1ccnnc1.O=C(O)C(F)(F)F`, the “Percent Effect” value turned out to be 98%. Regarding `CC(C)Cn1cc(C(=O)NC2CCS(=O)(=O)C2)c2ccccc2c1=O` (stereo not drawn), the “Percent Effect” value was 107.3%. With `Cc1cc(NC(=O)NC(C)(C)c2nc(C)c(C)s2)no1`, the “Percent Effect” value is on record as 5.891%. As for `O=C(O)C(F)(F)F.c1cc(C2CC2)n2cnc(C3CN(Cc4nccs4)CCO3)c2c1` (stereo not drawn), the “Percent Effect” value is 7.631%. With `CNC(=O)c1ccc(OC)c(NCc2noc(-c3cccs3)n2)c1`, the “Percent Effect” value turned out to be -3.924%. The same measure for `O=C(NCC1CCOCC1)[C@H]1C[C@@H]2CCN(Cc3ccccc3)C[C@H]2O1.O=C(O)C(F)(F)F`: 108.7%.

Regarding `COc1cc(C(C)NCc2scnc2C)ccc1SC(F)F` (stereo not drawn), the “Percent Effect” value was -45.23%. The same measure for `CN(CCc1cnn(C)c1)C(=O)C(c1ccccc1F)N(C)C` (stereo not drawn): -8.573%.

For the compound `COc1ccc(NC(=O)c2ccoc2C)c(N2CCN(C(C)=O)CC2)n1`, the “Percent Effect” value is on record as 0.9885%. To `CC(C)c1nn(C)c(Cl)c1CNC1CCOc2ccccc21.Cl` (stereo not drawn) belongs -8.066%; to `Cc1ncc(CN(Cc2ccccn2)Cc2ccccc2Cl)n1C.O=C(O)CC(O)(CC(=O)O)C(=O)O`, 124.9%; to `COCC1Cn2nnc(-c3cnn(C)c3)c2CN1Cc1ccoc1.O=C(O)C(F)(F)F` (stereo not drawn), 100.4%. As for `Cc1ccc(Sc2ccc(CN3CCC4(CC3)NCCNC4=O)o2)cc1`, the “Percent Effect” value is given as -3.78%. The same measure for `CCSc1ccc(NC(=O)NC(C)c2c(C)noc2C)cn1` (stereo not drawn): -11.22%; for `O=C(O)C(F)(F)F.O=C(O)C(F)(F)F.O=S1(=O)CCN(Cc2cccnc2)[C@H]2CCN(c3ncccn3)CC[C@H]21`: 0.02856%; for `CC(C)N1CCO[C@H]2CN(C(=O)c3ccoc3)C[C@H]21.O=C(O)C(F)(F)F`: -10.4%.

Regarding `CC(C)c1nnc2n1CCN(C(=O)c1cc3cc(F)ccc3[nH]1)C2`, the “Percent Effect” value came to 98.88%. The same measure for `CN(C)Cc1nnc(C2CCCN(c3ncccc3F)C2)n1C` (stereo not drawn): -23.88%; for `CCOC1CC2(CCN(C(C)=O)CC2)c2cc(F)ccc21` (stereo not drawn): -13.1%. To `CS(=O)(=O)Cc1ccccc1NCc1cc(Cl)ccc1Cl` belongs 3.453%; to `CC(C)(CN)NS(=O)(=O)c1c(F)cccc1F.Cl`, -5.219%. The same measure for `Cc1cc(CNC2(CO)CCOCC2)ccc1Br`: -0.9175%; for `CCN1CCCC1CN(CCN(C)C)S(=O)(=O)c1cccc(C#N)c1` (stereo not drawn): -13.07%; for `CCc1ncc(C(=O)N(C)CC2Cc3ccccc3O2)cn1` (stereo not drawn): -1.94%. Take `Cc1ccccc1S(=O)(=O)Cc1nsc(N(C)C)n1`: the “Percent Effect” value is recorded as -10.46%. To `CC(C)N(C)CCCNC(=O)c1cnn(C(C)C)c1C(F)(F)F` belongs 7.835%; to `COC[C@@]12CCC[C@@H]1CN(C(=O)N1CCCC1)C2`, 106.2%. To `CCC(CO)N(Cc1ccc(C(=O)O)cc1)Cc1ccsc1` (stereo not drawn) belongs 4.353%. The same measure for `CCS(=O)(=O)N1CCCC(c2nc3ccccc3n2C(C)C)C1` (stereo not drawn): -13.43%; for `COCc1nc2n(n1)CCCC2Nc1nc(C)ns1` (stereo not drawn): -20.01%; for `Cc1cc(C(=O)N2CCC(n3cc(CO)nn3)CC2)ccc1F`: 2.644%.

`Cc1ccccc1CN(Cc1ccc(S(C)(=O)=O)cc1)CC(C)C`: the “Percent Effect” value is recorded as 34.24%.

Turning to `O=C(CNCCn1cccn1)NCC1(c2ccccc2)CCC1`, the “Percent Effect” value is given as 123.8%. To `Cc1nc(C)n(CC2CCCN2c2ncnc3sccc23)n1` (stereo not drawn) belongs 103.4%; to `O=C(c1cc[nH]n1)N(Cc1cccc(O)c1)CC1CC1`, -5.824%; to `CC(C)(C)c1cn2nc(N3CCOC(Cn4cncn4)C3)sc2n1` (stereo not drawn), 9.569%. On to `CCCc1n[nH]c(C2CN(CCCS(C)(=O)=O)CCO2)n1` (stereo not drawn), for which the “Percent Effect” value is on record as 8.162%. On to `Cn1ncc2c(=O)[nH]c(CN(Cc3cccc(F)c3)C3CC3)nc21`, for which the “Percent Effect” value is given as 7.175%. To `O=C(CCc1ccsc1)N1CCC(Nc2cccnn2)CC1` belongs 87.13%; to `C[C@@H]1CN(S(=O)(=O)N2CCCCCC2)C[C@@]1(O)C1CCC1`, 19.36%.

Turning to `O=C(O)C(F)(F)F.O=C(c1cc[nH]n1)N1CCC(F)(F)C2(CCN(c3ccccn3)C2)C1` (stereo not drawn), the “Percent Effect” value is on record as -20.89%. As to `c1cc(-c2noc([C@@H]3CCCN3CC3CC3)n2)cc(N2CCCC2)n1`, the “Percent Effect” value was 1.663%. The same measure for `O=C(O)c1ccccc1-c1ccc(CN2CCC(CO)C2)cn1` (stereo not drawn): 95.58%; for `O=C(CCn1cccn1)N1CCC(c2nnc(-c3ccccn3)o2)CC1`: 80.52%.
